Several values for one entry are separate records, joined by “and”; a condition that tells them apart may be missing. Equal values may be shown once. About 83,000 compounds went through this panel and 20% of them were active in at least one assay; those are over-represented in the sample as a whole.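 96-well plates, one dose, 48 hours. Percent growth reported; active if below 10.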 Activity calls are given as the source filed them.

Data on eleven molecules can be found in PubChem BioAssay (NCI).

What all share (assay): NCI-60 one-dose screen, 48 h (100 = growth as untreated, 0 = no growth, -100 = all killed)
For assay [1], the system named is SK-MEL-2 melanoma. Conditions: 10 µM.
In assay [2] the test system is EKVX NSCLC. Conditions: 10 µM.
Assay [3] has as its system SN12C renal. Conditions: 10 µM.
Assay [4] has as its system UO-31 renal. Conditions: 10 µM.
The subject of assay [5] is TK-10 renal.
The test system of assay [6] is ACHN renal. Conditions: 10 µM.
Assay [7] concerns CAKI-1 renal. Conditions: 10 µM.
Assay [8] has as its system A498 renal. Conditions: 10 µM.
Assay [9] has as its system HL-60(TB) leukemia. Conditions: 10 µM.
Assay [10] has as its system CCRF-CEM leukemia. Conditions: 10 µM.

Consider `C#CC1(O)CCC(C(C)(C)C)CC1` (stereo not drawn), for which the growth in [1] is 112% (inactive); in assay [2] it was 118% (inactive); in assay [3], 104% (inactive); in assay [4], 108% (inactive); in assay [5] (10 µM unless noted), 106% (inactive); in [6], 104% (inactive). Besides, the growth is 110% (inactive) in [7], 99.5% (inactive) in assay [8], 140% (inactive) in [9] and 96.6% (inactive) in assay [10].

In the case of `CC(C)c1cc([N+](=O)[O-])cc([N+](=O)[O-])c1O`, the growth in assay [1] was 94% (inactive); in [2], 110% (inactive); in assay [3], 103% (inactive); in assay [4] it was 85.8% (inactive); in [5] (10 µM unless noted) it was 98.6% (inactive); in assay [6], 103% (inactive). Further, the growth in [7] was 99% (inactive); in assay [8], 108% (inactive); in assay [9], 62.2% (inactive); in assay [10] it was 103% (inactive).

Take `CN(C)CC1(N)C(=O)NC(=O)NC1=O`: the growth was 101% (inactive) in [1]; 103% (inactive) in assay [2]; 96.8% (inactive) in [3]; 96.3% (inactive) in [4]; 97.9% (inactive) in [5] (10 µM unless noted); 101% (inactive) in [6]. For the same molecule, the growth is 96.4% (inactive) in assay [7], 54.9% (inactive) in [8], 97.5% (inactive) in assay [9] and 99.1% (inactive) in assay [10].

For the molecule `COc1cc([C@@H]2c3cc4c(c(O)c3C[C@H]3COC(=O)[C@@H]32)OCO4)cc(OC)c1OC`, the growth in assay [1] was -25.1% (active); in assay [2] it was 44.2% (inactive); in assay [3], 31.8% (inactive); in [4] it was 32.7% (inactive); in assay [5] (10 µM unless noted) it was 38.8% (inactive); in [6], 33.8% (inactive). Moreover, the growth in [7] was 20.3% (inactive); in assay [8], -29.1% (active); in [9], -33.5% (active); in assay [10] it was -5.4% (active).

With `C[C@@H]1C[C@@H]([C@H](O)CC2CC(=O)NC(=O)C2)C(=O)[C@@H](C)C1`, the growth in assay [1] was -6.5% (active); in assay [2], 12.4% (inactive); in [3] it was -0.0682% (active); in assay [4] it was 0.7% (active); in assay [5] (10 µM unless noted), 8.46% (active); in assay [6], 3.19% (active). For the same molecule, the growth is 15.9% (inactive) in [7], 17.7% (inactive) in assay [8] and -3.87% (active) in [9].

Consider `CC(C)C1(NC(=O)C2CC3c4cccc5[nH]cc(c45)CC3N(C)C2)OC2(O)C3CCCN3C(=O)C(Cc3ccccc3)N2C1=O` (stereo not drawn), for which the growth is 107% (inactive) in assay [1]; 98.8% (inactive) in assay [2]; 99.4% (inactive) in assay [3]; 91.3% (inactive) in [4]; 123% (inactive) in assay [5] (10 µM unless noted); 83% (inactive) in [6]. Besides, the growth in assay [7] is 110% (inactive); in assay [8], 97.5% (inactive); in assay [9], 73.9% (inactive); in assay [10] it was 135% (inactive).

`O=[N+]([O-])/C=C/c1ccc([N+](=O)[O-])cc1`: the growth in assay [1] is -43.8% (active) and 79.7% (inactive); in [2], 78.2% (inactive) and 84.1% (inactive); in assay [3], 64.4% (inactive) and 62% (inactive); in assay [4] it was -82.9% (active) and 62.7% (inactive); in assay [5] (10 µM unless noted), 18.8% (inactive) and 88.6% (inactive); in [6], 21.5% (inactive) and 76.4% (inactive). The growth in assay [7] is 38.8% (inactive); in assay [8], 19.7% (inactive) and 126% (inactive); in [9], 17.1% (inactive) and 55.2% (inactive); in [10], 34.8% (inactive).

Regarding `O=[N+]([O-])c1cc[n+]([O-])c2ccccc12`, the growth is -56.2% (active) in [1]; -3.54% (active) in assay [2]; -27.5% (active) in assay [3]; -29.5% (active) in [4]; -22.6% (active) in [5] (10 µM unless noted); -42.4% (active) in [6]. Besides, the growth in assay [7] was -28% (active); in assay [8], -34.7% (active); in assay [9], -26.9% (active); in assay [10] it was -11.1% (active).

As to `CC1CCC2(OC1)OC1C(O)C3C4CCC5CC(OC6OC(CO)C(OC7OC(CO)C(O)C(OC8OCC(O)C(O)C8O)C7OC7OC(CO)C(O)C(OC8OC(CO)C(O)C(O)C8O)C7O)C(O)C6O)C(O)CC5(C)C4CCC3(C)C1C2C` (stereo not drawn), the growth was 8.3% (active) in [1]; -17.2% (active) in [2]; -26.9% (active) in assay [3]; -96.8% (active) in [4]; -27.4% (active) in assay [5] (10 µM); -99% (active) and -94% (active) in assay [5] (100 µM). Further, the growth was 1.57% (active) in [6], -63% (active) in [7], -17.1% (active) in assay [9] and -15.7% (active) in assay [10].

Consider `COc1ccccc1/C=C/[N+](=O)[O-]`, for which the growth was 104% (inactive) in [1]; 72.6% (inactive) in assay [2]; 83.2% (inactive) in assay [3]; 62% (inactive) in [4]; 72.9% (inactive) in assay [5] (10 µM unless noted); 55.5% (inactive) in assay [6]. Further, the growth was 70.9% (inactive) in assay [7], 109% (inactive) in assay [8] and 6.74% (active) in assay [9].

Turning to `O=c1[nH]c2ccccc2n1C1CCN(CCCC(c2ccc(F)cc2)c2ccc(F)cc2)CC1`, the growth is 95.8% (inactive) and 63.6% (inactive) in assay [1]; 42.1% (inactive) and 51.4% (inactive) in assay [2]; 40.7% (inactive) and 58% (inactive) in [3]; 33.1% (inactive) and 12.5% (inactive) in assay [4]; 62.1% (inactive) and 63.3% (inactive) in assay [5] (10 µM unless noted); 44.4% (inactive) in assay [6]. Also, the growth in assay [7] was 35.5% (inactive) and 54% (inactive); in assay [8], 27.2% (inactive) and -9.09% (active); in assay [9] it was -41.7% (active) and -41.6% (active); in [10], -0.815% (active) and 31.2% (inactive).
